Some test systems named below: SK-MEL-2 melanoma; EKVX NSCLC; SN12C renal; UO-31 renal; TK-10 renal; ACHN renal; CAKI-1 renal; A498 renal; CCRF-CEM leukemia; MOLT-4 leukemia.
What all share (experiment): NCI-60 one-dose screen, 48 h (100 = growth as untreated, 0 = no growth, -100 = all killed)
Common to all, as to conditions: 10 µM unless noted

The source of these data is PubChem BioAssay (NCI).

This is part of a sample that, as a whole, favours compounds with a hit. Of some 83,000 tested, about 20% had one in any assay.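 Plates (96-well) were seeded with cells, treated with compound at one concentration, and incubated for 48 hours before percent growth was determined.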 Values without a mark were called inactive. Active and inactive are the calls of the source. How the source made its calls: active means growth percent below 10; inactive means the rest.

Consider `C/C(=N\NC(=S)Nc1ccccc1)c1ccccn1`, for which the growth in the experiment with SK-MEL-2 melanoma was 73.5%; in the experiment with EKVX NSCLC it was 12.9%; in the experiment on SN12C renal, 39.2%; in the experiment with UO-31 renal, -1.12% (active); with TK-10 renal it was 50.9%; in the experiment on ACHN renal it was 17.7%. Further, the growth in the experiment with CAKI-1 renal was 6.16% (active); with A498 renal, 29.1%; with CCRF-CEM leukemia, 16.7%; with MOLT-4 leukemia, 8.83% (active).
For the compound `O=C(O)c1ccccc1N=Cc1ccccc1`, the growth with SK-MEL-2 melanoma is 108%; with EKVX NSCLC it was 101%; with SN12C renal, 110%; with UO-31 renal, 97.5%; in the experiment on TK-10 renal, 103%; in the experiment with ACHN renal, 105%. In addition, the growth with CAKI-1 renal is 96.3%; in the experiment on A498 renal, 117%; in the experiment on CCRF-CEM leukemia, 88.5%; in the experiment with MOLT-4 leukemia, 94.6%.
`Oc1[nH]c2ccc(Cl)cc2c1/C=c1/ccc2c(c1)N=C(c1ccc(F)cc1)N=2`: the growth with SK-MEL-2 melanoma was 92.3%; in the experiment with EKVX NSCLC it was 40.4%; in the experiment on SN12C renal, 74.1%; with UO-31 renal, 61.4%; in the experiment on TK-10 renal, 111%; in the experiment on ACHN renal, 86.6%. In addition, the growth in the experiment with CAKI-1 renal is 44.5%; with A498 renal, 56.1%; with CCRF-CEM leukemia, 7.83% (active); in the experiment on MOLT-4 leukemia it was 35%.
As for `Cc1[nH]nc2ccc3nc(-c4ccc5[nH]ncc5c4)c4c(c3c12)CCCC4`, the growth is -15.5% (active) in the experiment with SK-MEL-2 melanoma; 20.2% in the experiment with EKVX NSCLC; 23.2% in the experiment with SN12C renal; 12.8% with UO-31 renal; 10.3% in the experiment on TK-10 renal; 6.93% (active) in the experiment on ACHN renal. Besides, the growth in the experiment on CAKI-1 renal was 12.5%; in the experiment on A498 renal, -10.8% (active); in the experiment on CCRF-CEM leukemia, 16.8%; with MOLT-4 leukemia it was 3.85% (active).
On to `Cc1ccc(N=CNN=C(N)N)cc1`, for which the growth was 114% in the experiment with SK-MEL-2 melanoma; 117% in the experiment with EKVX NSCLC; 99.3% with SN12C renal; 76.6% in the experiment on UO-31 renal; 118% with TK-10 renal; 102% in the experiment with ACHN renal. The growth is 97% with CAKI-1 renal, 99.2% in the experiment with A498 renal, 101% in the experiment on CCRF-CEM leukemia and 95.4% in the experiment with MOLT-4 leukemia.
Consider `CCN(CC)c1ccc(C(=N)c2ccc(N(C)C)cc2)cc1`, for which the growth with SK-MEL-2 melanoma was -4.95% (active); in the experiment on EKVX NSCLC, 15.2%; in the experiment on SN12C renal it was 24.8%; in the experiment with UO-31 renal it was 8.99% (active); in the experiment on TK-10 renal it was 31.4%; with ACHN renal, 30.1%. Also, the growth in the experiment with CAKI-1 renal is -19.9% (active); with A498 renal, -20.1% (active); in the experiment with CCRF-CEM leukemia it was 21.7%; in the experiment with MOLT-4 leukemia, 17.7%.
Consider `CCNC(=S)N(Cc1ccccc1)Cc1ccccc1`, for which the growth is 98.6% in the experiment with SK-MEL-2 melanoma; 93.1% in the experiment with EKVX NSCLC; 103% in the experiment on SN12C renal; 74.6% in the experiment with UO-31 renal; 106% with TK-10 renal; 96.3% with ACHN renal. Further, the growth in the experiment with CAKI-1 renal is 93.5%; with A498 renal, 116%; in the experiment with CCRF-CEM leukemia it was 132%; in the experiment with MOLT-4 leukemia, 82.4%.
Turning to `CC[C@H](Nc1nc(N)nc(N)c1Cl)c1nc2cccc(NCc3ccc(C(=O)NO)cc3)c2c(=O)n1-c1ccccc1`, the growth with SK-MEL-2 melanoma was 71.5%; in the experiment on EKVX NSCLC, 42%; in the experiment with SN12C renal, 10%; with UO-31 renal, 20.6%; in the experiment with TK-10 renal, -1.39% (active); in the experiment on ACHN renal it was 3.82% (active). Further, the growth in the experiment with CAKI-1 renal was 39.6%; in the experiment with A498 renal, -12.7% (active); in the experiment with CCRF-CEM leukemia, 7.44% (active); in the experiment on MOLT-4 leukemia it was 0.294% (active).
As to `CC(C)[C@H](CN)NC[C@H](C)NS(=O)(=O)c1ccc(C(C)(C)C)cc1`, the growth in the experiment on SK-MEL-2 melanoma was 101%; in the experiment on EKVX NSCLC it was 90%; in the experiment with SN12C renal, 99.8%; with UO-31 renal it was 77.1%; with TK-10 renal it was 93.8%; with ACHN renal, 103%. The growth was 94.1% with CAKI-1 renal, 107% in the experiment with A498 renal, 91.5% in the experiment on CCRF-CEM leukemia and 92.6% with MOLT-4 leukemia.
On to `COc1cccc(/C=N/N=C(N)N)c1`, for which the growth in the experiment on SK-MEL-2 melanoma is 107%; in the experiment on EKVX NSCLC, 102%; in the experiment on SN12C renal it was 95.2%; in the experiment on UO-31 renal, 82.6%; in the experiment with TK-10 renal it was 113%; with ACHN renal, 100%. Also, the growth is 104% in the experiment with CAKI-1 renal, 78% with A498 renal, 108% in the experiment on CCRF-CEM leukemia and 115% in the experiment on MOLT-4 leukemia.
As for `NCCCOc1cc2ccccc2cc1C(=O)NCCCOc1cc2ccccc2cc1C(=O)Nc1ccc(Cl)cc1O`, the growth in the experiment with SK-MEL-2 melanoma was -73.8% (active); in the experiment with EKVX NSCLC, -45.6% (active); with SN12C renal, -78.5% (active); with UO-31 renal it was -95.4% (active); in the experiment on TK-10 renal, -95.5% (active); in the experiment with ACHN renal, -95.9% (active). Also, the growth in the experiment on CAKI-1 renal is -89.9% (active); in the experiment with A498 renal, -38.7% (active); in the experiment with CCRF-CEM leukemia it was -16.3% (active); with MOLT-4 leukemia it was -20.6% (active).
Consider `COC(=O)C(CCC(=O)CCl)N1C(=O)c2ccccc2C1=O` (stereo not given), for which the growth with SK-MEL-2 melanoma was 67.4%; in the experiment with EKVX NSCLC it was 108%; in the experiment with SN12C renal it was 69.9%; in the experiment with UO-31 renal, 48.4%; in the experiment on TK-10 renal, 54%; with ACHN renal, 71.2%. The growth in the experiment on CAKI-1 renal was 67.9%; in the experiment on A498 renal it was 123%; with CCRF-CEM leukemia, 5.21% (active); in the experiment on MOLT-4 leukemia it was 42.6%.
As to `CC[C@H](Nc1nc(C)nc(N)c1C#N)c1nc2cccc(NCc3ccc(C(=O)NO)cc3)c2c(=O)n1-c1ccccc1`, the growth in the experiment on SK-MEL-2 melanoma was 67.2%; in the experiment with EKVX NSCLC, 12.7%; with SN12C renal, 7.89% (active); with UO-31 renal, -12.5% (active); in the experiment with TK-10 renal, 2% (active); in the experiment on ACHN renal it was 2.03% (active). The growth in the experiment on CAKI-1 renal was -11.1% (active); in the experiment on A498 renal it was -27.1% (active); with CCRF-CEM leukemia, 6.17% (active); in the experiment with MOLT-4 leukemia, 2.8% (active).
